Screening data (PubChem BioAssay)
Sampled rows, rich in hits. Any-hit rate of the full collection: about 2.5%.
Apoferritin bind = qHTS Assay for Identification of Novel General Anesthetics. apoferritin/1-aminoanthracene competitive binding, fluorescence. Potency, µM (titrated, usually from 77.5 µM), for inactives: at the top dose activity change, negative = displacement, actives largely listed as inhibitors. AID 485281, 2010. 0.074% of 350,000 active; active = well fitted inhibition curve with a large enough effect; inconclusive = small, poorly fitted or top-dose-only effect; inactive = no such curve, though single readings can be large or run the other way; note: potency is the fitted concentration of half-maximal effect; % is set by controls: 0 for no effect and ±100 for the full control effect; nearly all actives have a fitted effect of over 20% in size
Target sequence (P02791 2-175 limits assumed): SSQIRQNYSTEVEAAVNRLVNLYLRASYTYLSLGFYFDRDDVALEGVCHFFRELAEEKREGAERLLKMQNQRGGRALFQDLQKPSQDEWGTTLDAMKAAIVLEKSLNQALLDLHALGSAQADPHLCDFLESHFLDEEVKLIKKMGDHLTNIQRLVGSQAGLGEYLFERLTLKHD
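Read-out: endpoint 1-AMA fluorescence, excitation 380 nm and emission 535 nm, after compounds sit 10 min at room temperature with 10 uM horse-spleen apoferritin in 50% saturated 1-AMA/PBS. Values come from four-parameter Hill fits.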
D2 antagonist = HTS Assay for Allosteric Antagonists of the Human D2 Dopamine Receptor: Primary Screen for Antagonists; HEK293 TREx D2 cells, calcium flux, dopamine EC80; inhibition, % at 10 µM; 2% of 340,000 active; in the data active = inhibition above about 30%; inactive = below that, where a call was filed; note: 0% is about no effect
Target sequence (P14416 whole entry, looked up): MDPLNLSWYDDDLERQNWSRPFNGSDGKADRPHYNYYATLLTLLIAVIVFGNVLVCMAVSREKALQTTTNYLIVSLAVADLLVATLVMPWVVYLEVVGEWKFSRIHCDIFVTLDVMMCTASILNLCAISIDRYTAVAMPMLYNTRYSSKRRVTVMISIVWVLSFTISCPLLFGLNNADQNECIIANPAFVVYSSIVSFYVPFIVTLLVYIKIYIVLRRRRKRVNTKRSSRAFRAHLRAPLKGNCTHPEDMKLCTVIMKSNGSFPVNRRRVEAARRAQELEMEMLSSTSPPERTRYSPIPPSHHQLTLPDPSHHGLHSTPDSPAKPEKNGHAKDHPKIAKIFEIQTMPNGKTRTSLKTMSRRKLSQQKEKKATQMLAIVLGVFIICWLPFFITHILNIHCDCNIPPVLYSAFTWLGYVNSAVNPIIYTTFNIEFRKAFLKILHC
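Calcium flux kinetic readout in an inducible HEK293 TREx D2 line plated overnight at 30 C. After 180 s compound exposure, an EC80 dopamine challenge follows with another 180 s kinetic read to detect antagonism.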
D2 PAM-1 = Beta-Arrestin HTS for Positive Allosteric Modulators of the Human D2 Dopamine Receptor: Potentiators | D(2) dopamine receptor (Homo sapiens), P14416 | DiscoveRx D2 beta-arrestin cells, luminescence, 90 min; 100% = 57 uM dopamine signal | potentiation, % (no concentration beside the values) | 0.23% of 360,000 active | AID 624464, 2012; in the data active = potentiation above about 50%; inconclusive = mostly about 30% to 49%
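D2 cells co-treated with compound plus 50 nM dopamine (EC20) for 90 min at 37 deg C to detect potentiation. Beta-arrestin recruitment was read as enzyme-fragment luminescence after 1 h at ambient temperature. Full response was set by 57 uM dopamine.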
D2 ag-1 = Beta-Arrestin HTS for Positive Allosteric Modulators of the Human D2 Dopamine Receptor: Agonists. DiscoveRx PathHunter D2 beta-arrestin, luminescence, 90 min; 100% = 57 uM dopamine signal. activation, % (test concentration not listed). 0.084% of 360,000 active; in the data active = activation above about 40%; inconclusive = between about 15% and that limit
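Agonist mode: compounds alone added to overnight-plated D2 PathHunter cells for 90 min at 37 C, with 57 uM final dopamine (EC100) defining full response. Beta-arrestin recruitment detected by chemiluminescent reagent, read after 1 h at ambient temperature.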
D2 ag-2 = HTS Assay for Allosteric Agonists of the Human D2 Dopamine Receptor: Primary Screen for Agonists; D(2) dopamine receptor (Homo sapiens), P14416; 0.53% of 340,000 active; HEK293 T-REx D2 cells, calcium flux agonist mode; activation, % at 2 µM; AID 485358, 2010;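 active = activation over 3 SD above normal in the single-dose calcium agonist read, cut at about 30% in these data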; note: 0% is about no effect
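Tetracycline-induced HEK293 T-REx cells with force-coupled D2 receptor, plated overnight at 30 C, loaded with no-wash calcium dye. After a 10 s baseline, compound was pin-added and calcium flux read kinetically for 180 s; calcium rises flagged agonists.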
D2 PAM-2 = HTS Assay for Positive Allosteric Modulators of the Human D2 Dopamine Receptor: Primary Screen for Potentiators | potentiation, % at 10 µM | HEK293 T-REx D2, calcium flux, EC20 dopamine potentiation | D(2) dopamine receptor (Homo sapiens), P14416 | 0.34% of 340,000 active;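 active = potentiation over 3 SD above the plate norm, cut at about 30% in these data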; note: 0% is about no effect
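Tetracycline-induced Hek293 Trex D2 cells, force-coupled to calcium, loaded with no-wash calcium dye. Compound added with 180 s kinetic read for agonism, then EC20 dopamine and a further 180 s read for potentiation.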
Active calls of the source: *; ? = inconclusive; . = no result shown.

SMILES | Apoferritin bind | D2 antagonist | D2 PAM-1 | D2 ag-1 | D2 ag-2 | D2 PAM-2
CCc1c(C)c2cc(Cl)c(O)c(CN(C)C)c2oc1=O | 950% | -20 | -8 | 0 | 1 | 5
O=S(=O)(c1ccc2c(c1)OCCO2)N1CCC(c2nc3ccc(Cl)cc3[nH]2)CC1 | -4% | -27 | -3 | 0 | 0 | -10
CCc1ccccc1NC(=O)/C(C#N)=C\c1ccc(Sc2ccccc2)o1 | ? | -6 | -3 | -1 | 0 | 40*
S=C(NCCc1ccccc1)N1CCOCC1 | -3% | 29 | -7 | -2 | 0 | -4
CC1=CC(c2ccc(Cl)cc2)n2nc(N3C(=O)CCC3=O)nc2N1 (stereo unspecified) | 65% | -1 | -7 | -4 | 0 | 15
O=C(Nc1ccc2nc(-c3cccnc3)[nH]c2c1)C12CC3CC(CC(C3)C1)C2 | -23% | 8 | 15 | -2 | 1 | 1
ON=C1c2ccccc2-c2ccc(O)cc21 | . | . | -18 | -6 | . | .
Cc1cc2ncn(/N=C/c3cccnc3)c2cc1C | -15% | -3 | -23 | -2 | 0 | 0
O=C(Nc1cc(Cl)cc(Cl)c1)N1CCCN(Cc2ccccc2)CC1 | -12% | 87* | -32 | 2 | 0 | -25
COc1ccccc1NC(=O)N(Cc1cccs1)Cc1cc2cc3c(cc2[nH]c1=O)OCO3 | -7% | 36* | -2 | 5 | 0 | -15
O=S(=O)(Nc1cccc2ccccc12)c1cccs1 | ? | -17 | 1 | 91* | 0 | -2
COCCNC(=O)C(=O)NCC1OCCN1C(=O)c1ccc(Cl)cc1 (stereo unspecified) | 0% | 23 | -4 | -1 | 1 | 1
O=C(O)CCS(=O)(=O)c1ccccc1Cl | -6% | 39* | -10 | -5 | 1 | 16
CCCn1cc(S(=O)(=O)CC(=O)NC2CCCCC2)c2ccccc21 | -9% | 51* | -24 | 0 | 0 | -12
Cc1ccc(S(=O)(=O)CNC(=S)c2cccc(C)c2)cc1 | 28µM* | -15 | -2 | -4 | 0 | 4
N#C/C(=C\c1ccc(-c2ccc(F)cc2)o1)C(=O)Nc1nc(-c2cccs2)cs1 | -3% | 5 | -38 | -6 | 0 | -2
CS(=O)(=O)Nc1cccc(C2=NN(S(=O)(=O)c3ccc(F)cc3)C(c3cccs3)C2)c1 (stereo unspecified) | -13% | 31* | -8 | -4 | 4 | -8
O=C(O)CC1S/C(=N/N=C2CCCCC2)N(c2ccccc2)C1=O (stereo unspecified) | 25% | -12 | -1 | -1 | 0 | 10
O=C(c1cc2ccccc2o1)N1CCN(C/C=C/c2ccccc2)CC1 | ? | 77* | -36 | -3 | -2 | -33
COc1ccc(CNC(=O)CCCNS(=O)(=O)c2cccc3nonc23)cc1 | -12% | 3 | 2 | -2 | 0 | 2
COc1ccc(NC(=O)CCn2nnc(-c3ccc(C)cc3)n2)cc1OC | -2% | 6 | 18 | -4 | -1 | 9
CS(=O)(=O)N1CCCC(C(=O)NCCCN2CCN(Cc3ccccc3)CC2)C1 (stereo unspecified) | -9% | 1 | -18 | -2 | -1 | 2
COc1cccc(CN(C)C(=O)CNC(=O)c2cccs2)c1OC | . | 38* | 0 | -7 | 1 | -1
CCCC(=O)Nc1nc(C(=O)OCC)cs1 | -8% | -14 | -4 | -2 | 0 | 6
Cc1cc(C)c2c(c1)[C@@H]1C=CC[C@@H]1[C@H](c1ccc(S(=O)(=O)N3CCOCC3)cc1)N2 | -3% | 35* | -5 | -2 | 0 | 2
SMILES | Apoferritin bind | D2 antagonist | D2 PAM-1 | D2 ag-1 | D2 ag-2 | D2 PAM-2
COc1ccc(C(=O)NCc2cn3ccsc3n2)cc1OC | 7% | -5 | -2 | -3 | 1 | 33*
Cc1ccc(S(=O)(=O)C/N=C(/NC(=S)N(c2ccccc2)c2ccccc2)c2ccccc2)cc1 | 14µM* | 2 | -20 | -1 | 1 | -3
Cn1c2ccccc2c2c(C(=O)N3CCN(c4ccccn4)CC3)cn(C3CCCC3)c(=O)c21 | 110% | 31* | -22 | 0 | -1 | 29
COc1ccc(CN2CCN(Cc3ccc(C)cc3)C(CCO)C2)cc1OC (stereo unspecified) | -5% | 14 | -22 | -1 | 0 | 12
C/C(=N\N=C1/SC(CC(=O)O)C(=O)N1c1ccccc1)c1ccc(C)cc1 (stereo unspecified) | 12% | 30* | -6 | -2 | -3 | -15
COc1ccc(C(C)=O)cc1CC(=O)Nc1ccccc1-c1ccccc1 | -8% | -4 | 4 | -6 | -1 | 31*
Cc1ccnc(NC(NC(=O)C(C)C)(C(F)(F)F)C(F)(F)F)c1 | -2% | 32* | -9 | -2 | 0 | 4
O=C(O)CCC(=O)CCC(=O)c1ccccc1 | -4% | 35* | -3 | 0 | 0 | -8
NCCOc1ccccc1OCCN | -4% | . | -11 | -2 | . | .
O=C(NC1CCN(C(=O)c2ccccc2Br)CC1)c1ccccc1 | -2% | -9 | -3 | 0 | 0 | -6
C=CCN1C(=O)/C(=C/c2ccc(O)c(OC)c2)S/C1=N/c1nccs1 | -24% | -10 | 4 | 10 | 45* | 3
COc1cc(CCC(=O)OCC(=O)Nc2ccc(C(N)=O)cc2)cc(OC)c1OC | -5% | 39* | 7 | 6 | 0 | 3
CCc1ccc(CCC(=O)Nc2ccc(Cl)cc2)o1 | -15% | 42* | -5 | 1 | -1 | -12
O=C(CCC(=O)c1ccc(Cl)cc1)OCC(=O)c1ccccc1 | 13µM* | -18 | -7 | -4 | 1 | 10
O=c1ccc2c(-c3ccccc3)c3ccc(O)cc3oc-2c1 | 45% | -4 | 2 | 1 | 1 | 8
COC(=O)c1sccc1NC(=S)N1CCN(c2cccc(C)c2C)CC1 | 4% | -11 | -15 | -3 | -1 | 2
